Test results taken from the supplement of paper PMC10338343.
± gives the standard deviation.

What follows are sequences tested on EfPiwi piRISC loaded with L1MC piRNA (26 nt) (assay: pre-steady-state target cleavage rate (min^-1); auxiliary factor: 500 nM Ephydatia muelleri Gtsf1; guide: L1MC piRNA 5'p-UAACUAAAUACUAUGCAAGCUGUAGG; MIWI and MILI are mouse PIWI proteins and EfPiwi is from a freshwater sponge; tags in brackets are library labels; higher = faster piRNA-guided slicing of the target).
Summary of the method: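 Using HEPES–potassium acetate buffer at 33 °C, 1 nM active affinity-purified piRISC with a single synthetic guide was mixed with 0.1 nM transcribed, DNA-blocked target RNA library for 0–8 or 0–960 min, with or without 500 nM GTSF1 partner protein. Uncleaved targets were sequenced and normalised to depth and to weakly complementary targets, and three trials were pooled with k3 capped at 0.0001 min^-1. A burst-and-steady-state fit gave the pre-steady-state cleavage rate.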

Question: For UCCUCCUUGUGCUUGCAUAGUAUUUAGUAA, which “pre-steady-state target cleavage rate” value is on record?
Answer: The value was 0.00675 ± 0.0029.

Question: How did the “pre-steady-state target cleavage rate” value turn out when UCCUGGUACAGGAUGCAUAGUAUUUAGAAA was run?
Answer: The value was 0.00448 ± 0.004.

Question: UCCUGGAUCAGCUAGCAUAGUAUUUAGUUA was tested. Which “pre-steady-state target cleavage rate” value did it give?
Answer: Its value is 0.0313 ± 0.009.

Question: Which “pre-steady-state target cleavage rate” value does the source give for UCCUGGAUGUCGAACGUAAUUAUUUAGUUA here?
Answer: The value was under 0.0001.

Question: For UCCUGCAACAGCUUGCAUAGAAUUUAGUUA, which “pre-steady-state target cleavage rate” value is on record?
Answer: Its value is 0.00434 ± 0.0021.

Question: UCCUGGAUGUCGAACGUAAGUAUUUCAGUUA was tested. Which “pre-steady-state target cleavage rate” value did it give?
Answer: The value was under 0.0001.

Question: For UCCUGGAUGUCGAACGUUAGUAUGUUAGUUA, which “pre-steady-state target cleavage rate” value is on record?
Answer: The value was under 0.0001.

Question: With UCCUGCUACAGCUUGCAUUGUAUUUACUUA as the sequence, how does the “pre-steady-state target cleavage rate” value read?
Answer: The value was 0.00271 ± 0.0027.

Question: How did the “pre-steady-state target cleavage rate” value turn out when UCCUCCUACUGCUUGCAAAGUAUUUAGUUA was run?
Answer: The value was 0.0558 ± 0.017.

Question: UCCUCCUACAGCAUGCUUAGUAUUUAGUUA was tested. Which “pre-steady-state target cleavage rate” value did it give?
Answer: Its value is 0.0116 ± 0.0032.

Question: UCCUCCUACAGCUUGCAUAGUAUUUAGUCUA was tested. Which “pre-steady-state target cleavage rate” value did it give?
Answer: The value was 0.00459 ± 0.0018.

Question: UCCUGCUAGUGCUUGCAUAGUAUUUAGAAA was tested. Which “pre-steady-state target cleavage rate” value did it give?
Answer: The value was 0.00258 ± 0.0014.

Question: UCCUGGAUGAGGUUGCAUAGUAUUUAGAAA was tested. Which “pre-steady-state target cleavage rate” value did it give?
Answer: Its value is 0.00315 ± 0.0029.

Question: With UCCUGGAUGUCGAACGAUAGUCAUUUAGUUA as the sequence, how does the “pre-steady-state target cleavage rate” value read?
Answer: Its value is under 0.0001.

Question: Which “pre-steady-state target cleavage rate” value does the source give for UCCUGGAUGAGCUUGCAUACUAUUUAGAAA here?
Answer: Its value is 0.00478 ± 0.0029.

Question: Which “pre-steady-state target cleavage rate” value does the source give for UCCUGGAUGUCGAACGUAAGUAUUUGGUUA here?
Answer: Its value is under 0.0001.

Question: Which “pre-steady-state target cleavage rate” value does the source give for UCCUGGAUCUGCUUGCAUAGUAUUUAGUUA here?
Answer: Its value is 0.116 ± 0.023.

Question: For UCCUGGUCCAGCUUGCAUAGUAUUUAGUUA, which “pre-steady-state target cleavage rate” value is on record?
Answer: Its value is 0.0262 ± 0.007.

Question: With UCCUGGAUGUCGAACCAUAGUAUUUACGUUA as the sequence, how does the “pre-steady-state target cleavage rate” value read?
Answer: The value was under 0.0001.

Question: How did the “pre-steady-state target cleavage rate” value turn out when UCCUGGUACAGCUUGCAUAGUAAUUUAGUUA was run?
Answer: The value was 0.00647 ± 0.0026.

Question: For UCCUGGAUGUGCUUGCAUAGUAUCUAGUUA, which “pre-steady-state target cleavage rate” value is on record?
Answer: The value was 0.00344 ± 0.0024.

Question: UCCUGGAUCAGACUUGCAUAGUAUUUAGUUA was tested. Which “pre-steady-state target cleavage rate” value did it give?
Answer: The value was 0.0293 ± 0.009.

Question: Which “pre-steady-state target cleavage rate” value does the source give for UCCUGGUACAGCUUCCAUAGUAUUUAGAAA here?
Answer: The value was 0.00336 ± 0.0013.

Question: For UCCUGGAUGUGCUUGCAUACUAUUUAGAUA, which “pre-steady-state target cleavage rate” value is on record?
Answer: Its value is 0.00202 ± 0.0015.
